# Source: the supplement of paper PMC3334620
# The full ranking holds about 33,000 sequences; the median of “E-score (-0.5 to 0.5)” is about -0.043, and the highest 2% start at about 0.37. Many of the other results were omitted from the sample, so the highest values are more common in it than they were.
# Molecular target: T1, Upc2 (UniProt Q12151)
# T1 sequence: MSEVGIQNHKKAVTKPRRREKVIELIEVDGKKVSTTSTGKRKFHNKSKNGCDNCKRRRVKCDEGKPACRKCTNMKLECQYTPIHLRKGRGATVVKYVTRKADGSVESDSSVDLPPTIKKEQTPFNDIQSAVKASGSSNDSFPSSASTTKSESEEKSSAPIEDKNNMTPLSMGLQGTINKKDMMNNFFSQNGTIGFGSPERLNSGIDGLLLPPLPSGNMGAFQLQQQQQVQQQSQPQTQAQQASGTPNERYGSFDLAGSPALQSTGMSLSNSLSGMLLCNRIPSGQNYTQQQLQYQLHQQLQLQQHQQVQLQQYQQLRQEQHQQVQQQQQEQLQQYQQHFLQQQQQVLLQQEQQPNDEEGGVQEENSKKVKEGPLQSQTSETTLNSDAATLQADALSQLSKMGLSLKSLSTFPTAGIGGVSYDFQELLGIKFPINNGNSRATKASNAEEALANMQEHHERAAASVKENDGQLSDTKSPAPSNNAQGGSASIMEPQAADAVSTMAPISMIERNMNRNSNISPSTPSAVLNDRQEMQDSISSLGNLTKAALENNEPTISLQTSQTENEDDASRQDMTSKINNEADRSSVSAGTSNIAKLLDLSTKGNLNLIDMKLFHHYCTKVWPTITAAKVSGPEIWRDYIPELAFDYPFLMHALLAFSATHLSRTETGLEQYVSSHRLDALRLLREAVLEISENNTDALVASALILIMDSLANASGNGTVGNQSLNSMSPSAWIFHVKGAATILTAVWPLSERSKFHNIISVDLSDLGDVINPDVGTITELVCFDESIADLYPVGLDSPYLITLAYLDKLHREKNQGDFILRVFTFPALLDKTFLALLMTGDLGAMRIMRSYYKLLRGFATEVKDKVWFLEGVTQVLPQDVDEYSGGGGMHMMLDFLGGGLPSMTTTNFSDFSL
# Experiment: PBM E-score (8-mer binding enrichment) (E-score (-0.5 to 0.5)); higher = stronger / more preferred TF binding
# Details: protein concentration: 200 nM; construct: GST-full length
# Procedure: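 Universal 'all 10-mer' protein binding microarrays (Agilent AMADID 015681) probed with GST-tagged S. cerevisiae TFs (full-length or DBD) made by in vitro transcription/translation (PURExpress), about 100-200 nM. Bound TF was detected with fluorescent anti-GST. Each ungapped 8-mer (which stands for itself and its reverse complement) is scored by the PBM enrichment score (E-score), a modified Wilcoxon-Mann-Whitney statistic from -0.5 to +0.5, computed with the Universal PBM Analysis Suite. Scale: above 0.35 generally sequence-specific binding.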
row,Sequence,PBM E-score
1,GATTCGGA,0.11
2,AGCTCTCA,-0.214
3,CACGAGGC,0.116
4,ATCGACAA,0.0687
5,ACGCGAGG,0.219
6,GAATCGTA,0.387
7,TACGATCA,0.422
8,ACGACGGC,0.333
9,CTTGGCCC,-0.171
10,ACGATACA,0.279
11,AGATTCTC,-0.0164
12,AATTTACG,0.335
13,ATAGGGAT,-0.0755
14,ACGTTTAT,0.313
15,GATCTCTA,-0.0508
16,GGCACAAC,-0.279
17,TCGGAAAA,0.234
18,ACGAACGC,0.323
19,AAGAATCT,-0.148
20,TGCGTAAA,0.294
21,CCCGTACA,0.398
22,CGTTCGGA,0.265
23,GTGTACCA,0.0546
24,TCAGATGA,-0.197
25,CAAGGTGG,-0.0983
26,TGTTAGAA,-0.177

row,Sequence,PBM E-score
1,CCCAGCCA,-0.0649
2,CATAGGTC,-0.0923
3,GGATACCA,-0.0879
4,AGTCTACA,-0.115
5,CAATCGTA,0.4
6,GTGGGGCA,-0.058
7,AACGAGCG,0.442
8,CAGATGGC,-0.0004
9,AAAAGCTG,0.0411
10,AGTATAGC,0.128
11,ACGAGGCT,0.406
12,CCAACGAG,0.091
13,CTACGGAG,-0.138
14,ATTTAACA,0.0412
15,TCGTTAAA,0.466
16,AGACGAGG,0.215
17,AACCTGTA,0.118
18,CGAGAGAA,0.113
19,CTAAGTTC,-0.0418
20,GAAATATA,0.127
21,ACCGATGA,0.0812
22,CGAACGCG,0.185
23,TTACTCAA,0.0201
24,ACAAGCCT,-0.166
25,GAGTCGGA,-0.0556
26,CTGGCGAA,-0.174

row,Sequence,PBM E-score
1,ACATCGTG,-0.0454
2,CGTAAATC,0.352
3,CTGTACTC,0.00852
4,GACGAAAA,0.177
5,AACACCTT,0.0752
6,CAAACGCA,0.258
7,CGATACAA,0.0776
8,GGCGTCTA,-0.152
9,ATCGAGGA,0.0976
10,ATCTAAGA,-0.179
11,TATATCAA,-0.04
12,CCTATGGC,-0.195
13,GACTCGTA,0.436
14,AATACGCC,0.00457
15,AACGAGCT,0.438
16,TAACGATA,0.387
17,AGTATATA,0.282
18,GGCCGTAA,0.255
19,AACCGTAT,0.375
20,ACTACGAA,0.185
21,AGAAGCGG,-0.222
22,CTATAATA,-0.055
23,GGGTACAA,-0.0246
24,TACGAACA,0.452
25,CCGCGTAC,0.324
26,CATTCGTC,0.0696

row,Sequence,PBM E-score
1,CACGAATG,0.0101
2,CCCCTTTA,-0.129
3,ACTCGTTG,0.198
4,AACCTAAC,-0.0536
5,AGTCGTAA,0.379
6,TGAACGCA,0.189
7,CCAACGAC,0.0191
8,GTGACCGA,0.11
9,AGACGGCA,-0.162
10,CGCGTACG,0.4
11,AACTTTCC,-0.281
12,CCTCGGAC,0.199
13,GCGAGGAC,-0.102
14,ATTACCAA,-0.131
15,AATACGTG,0.155
16,ACCATACG,0.399
17,ACCTGGGA,-0.245
18,TCGCTTAA,0.403
19,ATACGGTG,0.408
20,CGGTCGTC,0.0119
21,GGTATACC,0.214
22,CCGATCTC,-0.136
23,CGTGCGAA,0.214
24,CGGTCGTA,0.442
25,AGCAGATG,-0.221
26,ACCGTAGA,0.178

row,Sequence,PBM E-score
1,ACGAAGGG,0.287
2,CTCGTTAA,0.466
3,GCTAACAC,-0.0792
4,AAGCTAGA,-0.166
5,AGAGGCCT,-0.0685
6,CTGTTGGC,-0.209
7,TACGACCA,0.45
8,AAACGAGG,0.481
9,ACTAAACG,0.463
10,CGTGCTTC,0.014
11,AACGATTA,0.364
12,CCGTACGC,0.308
13,CATTTACC,-0.152
14,GACTGGAC,-0.215
15,ACTATCAC,0.0913
16,ATCGTTTC,0.401
17,AAGCGGCT,-0.0364
18,TTCGTAAA,0.459
19,CAGGTGAG,-0.277
20,ACACCAGC,-0.111
21,GGTACTAC,0.0298
22,ACTTAACG,0.339
23,CAAGTAAA,0.0181
24,AACCGGCT,-0.239
25,GGAGTCCC,-0.172
26,CAACGACA,0.313

row,Sequence,PBM E-score
1,GGTAAAAC,0.0926
2,GGTACAGA,-0.0181
3,CTACGGGC,-0.0221
4,ACAAATCT,0.0248
5,GTATAATA,0.375
6,ACTGTGCG,0.134
7,CGCACTAC,-0.0438
8,AAAACGAC,0.375
9,AGTTCGTA,0.439
10,CCCGTAAC,0.248
11,AATCGTAT,0.44
12,ACACGGGG,-0.0346
13,CGTACACG,0.423
14,AGAAACGC,-0.037
15,CCACAGCG,-0.302
16,AGTTTAGC,0.00286
17,CGGATACC,0.0516
18,GTGGTTGA,-0.0855
19,ATTTACGA,0.45
20,AAACGATT,0.449
21,CACGAGTA,0.126
22,AAATCGTA,0.383
23,AACGTCGT,0.38
24,AATCACCG,0.00219
25,AAAGGTGT,0.0174
26,TCACCTGA,-0.284

row,Sequence,PBM E-score
1,CGTTCAAA,0.369
2,ATACGACC,0.474
3,ACGAACGT,0.32
4,CGGCGCTC,0.16
5,CGTGATTA,0.0822
6,CGCGTATC,0.253
7,CAGATTCC,-0.195
8,GAATTTGA,-0.0533
9,CCGCCCAG,-0.0999
10,CAACGAGA,0.314
11,CTAACGAG,0.343
12,GCCTGCCA,-0.317
13,AGAGCTAG,-0.113
14,GCACGGAA,-0.15
15,GCGTCGCA,0.19
16,CCTCGTGA,0.168
17,CTTACGCC,0.0225
18,AAAGAATT,-0.0689
19,CGAGATGA,0.233
20,GCAACTGA,0.0086
21,CATAAACA,-0.00956
22,ATAGCGAC,0.17
